# Sampled rows, rich in hits. Any-hit rate of the full collection: about 9.4%.
# ELG1 genotoxic: qHTS screen for small molecules that induce genotoxicity in human embryonic kidney (HEK293T) cells expressing luciferase-tagged ELG1. HEK293T ELG1-luciferase reporter, luminescence, 16 h. 1.3% of 330,000 active. AID 504466, 2011. Potency, µM (top dose mostly 46 µM), inactives show at the top dose activity change, positive = activation, usual class: activators; also: % of control where 0% means no effect; nearly all actives have a fitted effect of over 60% in size
#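 16 hr compound incubation (37 °C, 5% CO2) of HEK293T cells carrying luciferase-tagged ELG1; luciferase then measured by ONE-Glo luminescence after 30 min at RT.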
# Rab9 prom act: qHTS Assay for Rab9 Promoter Activators. Huh7 Rab9 promoter-luciferase reporter, luminescence, 24 h. 2.8% of 320,000 active. Potency, µM (titrated, usually from 9.22 µM), without a hit: at the highest dose activation, negative = inhibition, actives largely listed as activators; also: % of control where 0% means no effect; nearly all actives have a fitted effect of over 60% in size
#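 Huh7 reporter line, Rab9 promoter upstream of luciferase. Compound exposure 24 h at 37 °C in reduced-serum medium with 10% FBS. Read-out: luminescence.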
# FLuc counter: qHTS profiling assay for firefly luciferase inhibitor/activator using purifed enzyme and Km concentrations of substrates (counterscreen for miR-21 project); purified FLuc, Km substrates, luminescence inhibition; Potency, µM (series often up to 57.5 µM), inactives show at the highest dose activity change, negative = inhibition, most hits filed as inhibitors; 6.9% of 360,000 active;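 also: plate controls were vehicle for no effect and reference inhibitor for full effect; nearly all actives have a fitted effect of over 55% in size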
# Target sequence (P08659 whole entry, looked up): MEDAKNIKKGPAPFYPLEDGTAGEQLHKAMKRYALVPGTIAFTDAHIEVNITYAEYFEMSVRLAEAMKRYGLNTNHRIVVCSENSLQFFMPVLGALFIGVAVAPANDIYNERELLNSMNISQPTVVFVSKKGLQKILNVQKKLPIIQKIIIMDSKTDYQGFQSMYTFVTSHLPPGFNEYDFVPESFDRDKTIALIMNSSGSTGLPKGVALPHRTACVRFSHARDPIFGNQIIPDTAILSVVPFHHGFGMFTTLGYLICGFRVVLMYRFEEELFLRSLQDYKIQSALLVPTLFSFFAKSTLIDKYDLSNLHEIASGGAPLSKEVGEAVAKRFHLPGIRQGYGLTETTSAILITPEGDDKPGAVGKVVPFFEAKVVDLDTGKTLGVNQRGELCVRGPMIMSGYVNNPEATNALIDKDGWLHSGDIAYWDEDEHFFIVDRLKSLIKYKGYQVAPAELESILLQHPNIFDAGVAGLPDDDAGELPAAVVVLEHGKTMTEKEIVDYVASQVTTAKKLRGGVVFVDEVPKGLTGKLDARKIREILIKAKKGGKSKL
#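 Biochemical qHTS of compounds, final roughly 60 µM downward over six points, against 10 nM purified firefly luciferase using Km concentrations of substrates (10 uM D-luciferin, 10 uM ATP) in Tris acetate pH 7.5 buffer; luminescence output.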
# NPC1 prom act: qHTS Assay for NPC1 Promoter Activators | Huh7 NPC1 promoter luciferase reporter, 24 h | Potency, µM (titrated, usually from 9.22 µM), without a hit: at the highest dose activation, hits mostly activators | 2.4% of 320,000 active | AID 485313, 2010; also: % of control where 0% means no effect; nearly all actives have a fitted effect of over 60% in size
#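 Luminescence from an NPC1 promoter-driven luciferase reporter in stably transfected Huh7 cells was measured after 24 h compound treatment at 37 °C, followed by 10 min ambient incubation with luciferase detection reagent.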
# SMN2 splice enh: qHTS Assay for Enhancers of SMN2 Splice Variant Expression | HEK293 SMN2-luciferase splicing reporter, luminescence, 30-36 h | Potency, µM (titrated, usually from 46.1 µM), without a hit: at the highest dose activity change, positive = activation, hits mostly activators | 2.8% of 210,000 active | AID 1458, 2008; also: % of control where 0% means no effect; nearly all actives have a fitted effect of over 55% in size
#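 HEK293 cells carry an SMN2 minigene-luciferase reporter in which exon 7 inclusion puts luciferase in frame. Cells were seeded at 2000 cells/well, attached for 10-12 hours, then exposed to compounds for 30-36 hours at 37C before ONE-Glo luminescence.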
# ELG1 DNA repair: qHTS screen for small molecules that inhibit ELG1-dependent DNA repair in human embryonic kidney (HEK293T) cells expressing luciferase-tagged ELG1. AID 504467, 2011. Potency, µM (titrated, usually from 46.1 µM), without a hit: at the top dose activity change, negative = inhibition, usual class: inhibitors. HEK293T ELG1-luciferase reporter, luminescence, 16 h; DNA damage induced by 5-fluorouridine. 2.3% of 330,000 active; also: % is scaled to controls: 0 for no effect and ±100 for the full control effect; nearly all actives have a fitted effect of over 55% in size
#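 Quantitative HTS, concentration-response format. 2,000 cells/well co-treated with 5-fluorouridine and compound, 16 hr in 5% CO2 at 37 °C; ONE-Glo luminescence read after 30 min.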
# Active calls of the source: *; ? = inconclusive; nt = no result given; [ ] = dose if it differs, or a comment. Calls follow the shape of the dose curve; as a rule, active = well fitted curve in the direction sought with a large enough effect; inconclusive = small, poorly fitted or top-dose-only effect, or another doubt; inactive = no such curve, though single readings can be large; an effect the other way counts as inactive or inconclusive. Potency is read from the fitted curve at half-maximal effect.
SMILES,ELG1 genotoxic,Rab9 prom act,FLuc counter,NPC1 prom act,SMN2 splice enh,ELG1 DNA repair
CC(=O)Oc1ccc(NC(=O)CSc2ccccc2)cc1,15µM*,18%,?,28%,?,?
O=C(CSc1nc2ccccc2[nH]1)c1ccc2c(c1)OCO2,13µM*,1.4µM*,12µM*,?,7%,?
Cc1ccc(C(=O)Nc2nnc(S(=O)(=O)N3CCOCC3)s2)cc1,0%,?,-23%,4%,nt,?
Cc1nc(N2CCN(C(=O)c3ccco3)CC2)nc2c1C(=O)CCC2,0.46µM*,0.1µM*,0.76µM*,0.32µM*,nt,?
O=C(Nc1ccc(N2CCN(Cc3ccccc3Cl)CC2)cc1)c1cccnc1,0%,-14%,0%,-5%,-42%,?
Cc1ccc(-c2cc(C(=O)NCc3ccco3)c3ccccc3n2)o1,-9%,14%,12µM*,-6%,-7%,?
CCCOc1ccc(-c2nnc(-c3cccs3)o2)cc1,?,0.56µM*,0.67µM*,0.71µM*,4.5µM*,?
Cc1ccc(-c2cc(N)n[nH]2)cc1,0%,3%,?,5%,?,14%
COc1ccccc1-c1nc(-c2ccc(C)nc2OC)no1,8.2µM*,2µM*,4.3µM*,4µM*,13µM*,?
CCOc1ccc(-c2nc(Cn3c(=O)cc(-c4ccccc4)c4c(C)nn(C)c43)c(C)o2)cc1OC,nt,nt,-13%,nt,nt,nt
Cc1cc(OC(C)C(=O)N(Cc2ccco2)Cc2ccco2)cc(C)c1Cl (stereo not drawn),nt,nt,?,nt,-12%,nt
O=C(N/N=C/c1sc2ccccc2c1O)c1cccc2ccccc12,11%,-13%,17µM*,-21%,-92%,-9%
O=C(Nc1nccs1)c1cc(N2CCOCC2)nc2ccccc12,-5%,1%,-3%,-3%,-2%,18µM*
CCOC(=O)N1CCN(Cc2nc3cc(NC(=O)C(C)C)ccc3n2C(C)C)CC1,nt,nt,-5%,nt,nt,nt
O=C(/C=C/c1cccc(F)c1)Nc1nccs1,?,1.8µM*,9.5µM*,2µM*,11µM*,?
CCOC(=O)N1CCc2c(sc(NCc3ccc(N(CC)CC)cc3)c2C(=O)Nc2cc(OC)ccc2OC)C1,nt,nt,-18%,nt,nt,nt
O=C(N/N=C/c1ccoc1)c1ccccc1Br,8%,9%,-5%,-5%,nt,2%
C=CCOc1ccc(/C(O)=C2/C(=O)C(=O)N(CCCn3ccnc3)C2c2cccs2)cc1 (stereo not drawn),4%,?,15µM*,25%,3%,?
COc1ccc(N2CCN(C(=O)Cn3cnc4sc(C)c(S(=O)(=O)N5CCCCC5)c4c3=O)CC2)cc1,nt,nt,6%,nt,4%,nt
COc1cc2ccccc2cc1C(=O)Nc1ccc(C)cn1,2.9µM*,?,3µM*,?,nt,?
Cc1ccc(Oc2c(C)nc(-c3ccccc3)[nH]c2=O)cc1,-10%,-6%,-2%,-3%,nt,?
Cc1cccc(/C(N)=N/OC(=O)Cc2ccccc2)c1,?,20%,15µM*,14%,11%,?
CCOc1ccccc1CNC(=O)C(CC)n1nc(C)c2c(C)n(-c3ccccc3)nc2c1=O (stereo not drawn),nt,nt,-2%,nt,nt,nt
Cc1cn2c(=O)cc(COc3cccc(NC(=O)c4ccccc4C)c3)nc2s1,nt,nt,-9%,nt,-4%,nt
Cc1ccn2c(C(=O)CSc3ccccc3)c(C)nc2c1,7%,15%,?,16%,25µM*,12%
SMILES,ELG1 genotoxic,Rab9 prom act,FLuc counter,NPC1 prom act,SMN2 splice enh,ELG1 DNA repair
COc1ccccc1CNC(=O)C/C(C)=N/NC(=O)COc1ccc(C)cc1Br,-1%,-2%,-3%,-7%,25%,-26%
CC(C)(C)OC(=O)N1CCC(c2c(C(=O)N3CCN(C(=O)c4ccco4)CC3)cnn2-c2cccc(F)c2)CC1,nt,nt,-1%,nt,nt,nt
Cc1cc(C)nc(N/N=C/c2cccc(Cl)c2)n1,13%,27%,?,10%,?,?
COc1ccc(CNC(=O)CSc2ccsc2[N+](=O)[O-])cc1,?,2.2µM*,17µM*,?,?,?
O=C(CSc1ccc(-c2cccs2)nn1)Nc1ccccc1C(F)(F)F,nt,nt,-17%,nt,nt,nt
Nc1ccc(Oc2ccc3c(c2)C(=O)N(CC2CCCO2)C3=O)cc1 (stereo not drawn),?,?,9.5µM*,?,nt,?
Cc1ccc(N2CC(NC(=O)c3ccco3)CC2=O)cc1 (stereo not drawn),nt,nt,-1%,nt,nt,nt
CCC(=O)N1c2ccc(S(=O)(=O)N3CCCCCC3)cc2CC1C (stereo not drawn),nt,nt,-8%,nt,8%,nt
CCOC(=O)c1sc2nc3c(SCCC(=O)O)cc(C(=O)c4cc(OC)ccc4O)cn3c(=O)c2c1C,1%,2%,3µM*,1%,-20%,-7%
O=C(/C=C/c1ccc2c(c1)OCCO2)N1CCN(c2ccc(F)cc2)CC1,-4%,-2%,24µM*,-3%,nt,-9%
COc1ccc(-n2c(/C=C/c3cccc(C(F)(F)F)c3)nc3ccccc3c2=O)cc1Cl,nt,nt,-1%,nt,nt,nt
COc1cccc(/C=N/c2nc3ccccc3[nH]2)c1O,11%,-1%,19µM*,-3%,nt,10%
Cc1ccc(NC(=O)c2c(Cl)nc3ccccn23)cc1,?,?,11µM*,19%,13µM*,?
COc1ccc(-c2cc(C(F)(F)F)n3nc(C(=O)O)c(Cl)c3n2)cc1OC,nt,nt,-16%,nt,-2%,nt
CCN(c1ccccc1)S(=O)(=O)c1cc(C(=O)Nc2ccc(F)c(F)c2)ccc1F,-5%,-13%,-1%,-7%,-67%,21µM*
Cc1oc2ccc(OC(=O)c3cccs3)cc2c1C(=O)OC(C)C,6%,5%,-16%,-3%,-6%,?
Cc1nc(-c2ccccc2)cc(=O)[nH]1,3%,-2%,2%,3%,2%,1%
O=C(C1CCCO1)N1CCN(C(=S)Nc2ccc(Br)cc2)CC1 (stereo not drawn),-2%,17%,4%,-1%,nt,2%
